These results are taken from PubChem BioAssay AID2289 (National Center for Advancing Translational Sciences (NCATS), 2010).

Where “and” joins values, the source holds several entries; their conditions need not be identical. Equal entries are not always repeated. Among all 340,000 compounds or so, about 3,300 (0.97%) were called active. About 9% were inconclusive and are not listed. The call rests on the fitted dose curve; in most records, active means well fitted inhibition curve with a large enough effect; inconclusive means small, poorly fitted or top-dose-only effect, or effect the other way; inactive means flat fitted curve, though single readings scatter. The list shows a part of the results.
Potency means the concentration at half of the fitted maximal effect.

A short description of this assay: qHTS Assay for Modulators of miRNAs and/or Inhibitors of miR-21. Further: nearly all actives have a fitted effect of over 55% in size. The conditions noted are these: HeLa miR-21-FLuc reporter, luciferase luminescence, 48 h; actives lower the signal. Put shortly: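 HeLa miR-21-FLuc reporter line, endogenous miR-21; 2000 cells/well in DMEM/10% FBS; compound titration up to ~40uM final, 48 h, 37 degree Celsius; luciferase detection reagent, 15 min lysis, CCD luminescence.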
(In qHTS, concentration-response curves come from the screen itself.)
Consider `COc1cc2c(cc1OC)-c1cc(Nc3ccc4c(c3)OCCO4)nc(=O)n1CC2`, for which the Potency was 8.26 µM (active). Turning to `CCc1nc2oc3ccccc3c(=O)c2c(=O)n1-c1ccc(C)cc1`, the Potency was 1.65 µM (active). The result for `Cc1cc(C)n2c(nc3ccccc32)c1C(=O)NN` reads 10.4 µM (active); that for `Nc1nc2c(Cl)cc(Cl)cc2s1`, 18.5 µM (active); that for `Clc1cc(Cl)c2nc(N3CCOCC3)sc2c1`, 16.5 µM (active). As to `Clc1ccc(-c2nsc(N3CCOCC3)n2)c(Cl)c1`, the Potency was 1.04 µM (active).

With `Fc1ccc2nc(N3CCOCC3)sc2c1`, the Potency was 16.5 µM (active). The result for `Fc1ccc2nc(N3CCCC3)sc2c1` reads 4.14 µM (active); that for `COc1ccc(/C=C/C(=O)c2ccc[nH]2)cc1OC`, 5.21 µM (active). Take `O=C(/C=C/c1ccc2c(c1)OCO2)c1ccc[nH]1`: the Potency is 3.69 µM (active). Next, `COc1ccc(/C=C/C(=O)c2ccc[nH]2)c(OC)c1OC`: 14.7 µM (active); `CC(CCc1ccccc1)NC(=O)C(=O)Nc1ccccc1` (stereo not drawn): 1.65 µM (active).

As for `CC(C)CCNC(=O)C(=O)Nc1ccccc1`, the Potency was 2.07 µM (active). As to `O=C(NCc1ccccn1)C(=O)Nc1ccccc1`, the Potency was 6.56 µM (active).

Turning to `CC(C)CCNC(=O)c1ccc(-c2ccccc2)cc1`, the Potency is 8.26 µM (active). Turning to `CS(=O)(=O)c1cnc2c(-c3ccc(F)cc3)cnn2c1N`, the Potency is 1.85 µM (active). Take `CS(=O)(=O)c1cnc2c(-c3ccsc3)cnn2c1N`: the Potency was 5.21 µM (active). The result for `O=C(CCc1ccccc1)c1ccc2c(c1)OCCCO2` reads 3.69 µM (active); that for `O=C(c1ccccc1)c1ccc2c(c1)OCCCO2`, 2.07 µM (active); that for `O/N=C(/CCc1ccccc1)c1ccc2c(c1)OCCO2`, 7.36 µM (active). As to `Cc1cc(O)c(C(=O)Cc2csc(C)n2)c(O)c1`, the Potency is 5.85 µM (active). As to `Cc1oncc1-c1csc(-c2ccccc2)n1`, the Potency was 5.21 µM (active).

On to `O=C1C2C(C(=O)N1/N=C/c1cccc([N+](=O)[O-])c1)C1C=CC2C12CC2` (stereo not drawn), for which the Potency is 18.5 µM (active). For the molecule `Cc1cccc(NC(=O)Cn2c(/C=C/c3ccccc3)nc3ccccc32)c1`, the Potency is 5.85 µM (active). In the case of `O=C(Cn1c(/C=C/c2ccccc2)nc2ccccc21)Nc1ccc(F)cc1`, the Potency is 5.21 µM (active).

For the molecule `COc1ccc(C2CC(=O)c3ccccc3O2)cc1` (stereo not drawn), the Potency is 16.5 µM (active).

Take `O=C1CC(c2ccc3c(c2)OCCO3)Oc2ccc([N+](=O)[O-])cc21` (stereo not drawn): the Potency was 0.261 µM (active). On to `Cc1ccc2c(c1)OC(c1ccc3c(c1)OCCO3)CC2=O` (stereo not drawn), for which the Potency is 16.5 µM (active).

Take `O=C1CC(c2ccc3c(c2)OCCO3)Oc2ccccc21` (stereo not drawn): the Potency was 14.7 µM (active).

Consider `CC(C)c1nc(C#N)c(NN)o1`, for which the Potency was 16.5 µM (active). The result for `N/C(=N\OC(=O)/C=C/c1ccccc1Cl)c1ccncc1` reads 0.414 µM (active); that for `N/C(=N\OC(=O)/C=C/c1ccccc1Cl)c1cccnc1`, 2.07 µM (active); that for `COc1ccc(-n2nc3cc(C)c(N)c(Br)c3n2)cc1`, 4.14 µM (active).

Consider `CC1CCC/C(=N\Nc2ccc(Cl)c(C(=O)O)c2)C1` (stereo not drawn), for which the Potency was 6.56 µM (active). The result for `O=[N+]([O-])c1ccc2cn(-c3ccccc3)nc2c1` reads 1.65 µM (active); that for `Fc1ccccc1/C=N/Nc1ncnc2nc[nH]c12`, 5.21 µM (active); that for `C(=N\Nc1ncnc2nc[nH]c12)/c1cccs1`, 4.14 µM (active). For `Cc1ccccc1/C=N/Nc1ncnc2nc[nH]c12`, the Potency was 6.56 µM (active). The result for `Cc1ccsc1/C=N/Nc1ncnc2nc[nH]c12` reads 3.29 µM (active); that for `COc1ccccc1/C=N\N=C(\N)c1ccccn1`, 2.07 µM (active).

With `N/C(=N\N=C\c1ccc(O)c(O)c1)c1nonc1N`, the Potency was 8.26 µM (active). Next, `COc1cccc(/C=N/N=C(\N)c2nonc2N)c1O`: 3.69 µM (active); `COc1ccc(/C=N/N=C(\N)c2nonc2N)cc1OC`: 7.36 µM (active); `N/C(=N\N=C\c1ccc(Br)o1)c1nonc1N`: 3.29 µM (active).

In the case of `Cc1cccc(OCc2cc(-c3ccccc3)no2)c1C`, the Potency is 7.36 µM (active). The result for `COc1ccccc1OCc1cc(-c2ccccc2)no1` reads 3.69 µM (active); that for `Cc1ccc(-c2cc(N)n(-c3ccc(F)cc3)n2)cc1`, 4.14 µM (active); that for `Cc1ccc(-c2cc(N)n(-c3ccc(C)cc3)n2)cc1`, 11.7 µM (active) and 1.85 µM (active).

As to `O=C(O)c1cc(-c2ccc(C(F)(F)F)cc2)nc2n[nH]c(-c3ccccc3)c12`, the Potency is 0.585 µM (active). The result for `COc1ccc(-c2nc(-c3ccc(O)cc3O)cs2)cc1OC` reads 5.85 µM (active); that for `COc1ccc(-c2ccc3ccccc3n2)cc1OC`, 2.07 µM (active); that for `COc1ccc(-c2csc(-c3cccs3)n2)c(OC)c1`, 1.04 µM (active).

Consider `COc1ccc(-c2csc(-c3cccs3)n2)cc1OC`, for which the Potency was 6.56 µM (active). The result for `COc1ccc(Nc2nc(-c3cccs3)cs2)c(OC)c1` reads 1.04 µM (active).

`Cc1ccc(/C=C2\OC(=O)c3ccccc32)cc1`: the Potency was 3.69 µM (active). Next, `Clc1ccccc1N/N=C/c1ccc2c(c1)OCO2`: 2.93 µM (active); `O=C(O)c1cc(N/N=C/c2ccc3c(c2)OCCO3)ccc1Cl`: 0.293 µM (active). As for `CSc1nsc(N/N=C/c2ccc3c(c2)OCO3)c1C#N`, the Potency was 0.826 µM (active). The result for `O=C(O)c1cc(N/N=C/c2ccc(N3CCOCC3)cc2)ccc1Cl` reads 2.07 µM (active). Turning to `CN(C)c1ccc(/C=C/C(=O)c2ccccc2O)cc1`, the Potency was 4.14 µM (active). Turning to `CN(C)c1ccc(C(=O)/C=C/c2ccccc2)cc1`, the Potency is 5.21 µM (active). The result for `O=C1C(C=Nc2ccc(F)cc2)=C(O)c2ccccc21` reads 2.07 µM (active); that for `Cn1ccsc1=NC(=O)c1ccc(S(=O)(=O)C(F)F)cc1`, 7.36 µM (active); that for `Cc1cccc(C(=O)N=c2sccn2C)c1[N+](=O)[O-]`, 4.65 µM (active). The result for `COC(=O)c1ccc(C(=O)N=c2sccn2C)cc1` reads 4.14 µM (active). Take `Cn1ccsc1=NC(=O)c1cccc(OC(F)F)c1`: the Potency is 2.33 µM (active).

With `CCCCOc1ccc(C(=O)N=c2sccn2C)cc1OC`, the Potency was 4.65 µM (active). The result for `Cn1ccsc1=NC(=O)c1ccc(OC(F)(F)F)cc1` reads 4.65 µM (active); that for `CCCCCc1ccc(-c2ccc(Br)cc2)nc1`, 3.69 µM (active); that for `CCCCc1ccc(-c2ccc(Br)cc2)nc1`, 3.69 µM (active). With `CCCCCc1ccc(-c2ccc(C(=O)Oc3ccc(C(=O)OC)cc3)cc2)nc1`, the Potency is 0.656 µM (active). In the case of `CCCCOc1ccc(-c2nnc(N)s2)cc1`, the Potency was 14.7 µM (active).

Turning to `CCCOc1ccc(-c2nnc(N)s2)cc1`, the Potency is 5.21 µM (active).

In the case of `CCCCCc1ccc(-c2nnc(N)s2)cc1`, the Potency is 16.5 µM (active).

Take `COc1cc(-c2cc(=O)c3ccccc3o2)ccc1O`: the Potency was 8.26 µM (active). Next, `COc1cc(-c2cc(=O)c3c(O)cc(O)cc3o2)ccc1O`: 4.14 µM (active). Next, `CCS(=O)(=O)n1nc(-c2ccc(Cl)cc2)nc1SCc1ccccc1`: 8.26 µM (active); `CC(=O)c1cc(C#N)c(SCc2ccccc2)nc1C`: 13.1 µM (active). `CC(=O)c1cc(C#N)c(SCc2ccccn2)nc1C`: the Potency was 7.36 µM (active). Regarding `CC(=O)c1cnc2nc(SCc3ccccc3)nn2c1C`, the Potency is 5.21 µM (active). With `COCCCNCCCCOc1ccc(OCc2ccccc2)cc1`, the Potency is 18.5 µM (active).

Regarding `CC(O)CNCCCCOc1ccc(OCc2ccccc2)cc1` (stereo not drawn), the Potency is 9.27 µM (active). The result for `C=CCNCCCCOc1ccc(OCc2ccccc2)cc1` reads 7.36 µM (active).

In the case of `CC(C)(C)C1(C)OC(=O)C(=Cc2ccc(OCC(=O)Nc3ccccc3)cc2)C(=O)O1` (stereo not drawn), the Potency is 11.7 µM (active).

Turning to `Cc1ccc(C(=O)NCc2ccc3c(c2)CCO3)cc1C`, the Potency was 10.4 µM (active). Take `O=C(O)c1cccc(N=NN2CCCCCC2)c1`: the Potency was 0.165 µM (active). As to `COC(=O)c1ccc(N=NN2CCOCC2)cc1`, the Potency was 7.36 µM (active).

As to `COC(=O)c1ccc(N=NN2CCCCC2)cc1`, the Potency is 7.36 µM (active).

In the case of `COC(=O)c1ccc(N=NN2CCCCCC2)cc1`, the Potency was 5.85 µM (active). The result for `Cc1cc(C(F)(F)F)c(C#N)c(SCC(=O)Nc2nc3cc(Br)ccc3s2)n1` reads 3.69 µM (active); that for `CCc1ccc(NC2Nc3cc(C)nn3S2)cc1` (stereo not drawn), 1.65 µM (active).

For `Cc1ccc(NC2Nc3cc(C)nn3S2)c(C)c1` (stereo not drawn), the Potency is 6.56 µM (active). Take `Cc1csc(SCc2nnc(-c3ccc(Cl)cc3)o2)n1`: the Potency is 4.65 µM (active).

For `O=C(CSc1nc2ccccc2s1)N/N=C/c1ccccc1C(=O)O`, the Potency is 16.5 µM (active). Turning to `Cc1c(C=O)c2cc(OCc3ccccc3)ccc2n1C`, the Potency was 4.14 µM (active). Next, `COc1ccc(-c2nc3n(c2C)Cc2ccccc2-3)cc1`: 6.56 µM (active). For `Oc1[nH]c2ccccc2c1N=Nc1ccc(F)cc1`, the Potency is 5.85 µM (active). For the molecule `Cc1ccc(N=Nc2c(O)[nH]c3ccc(F)cc23)cc1`, the Potency was 1.31 µM (active). The result for `CCOC(=O)c1c(C)[nH]c(C(=O)CSc2ccc(Cl)cc2)c1C` reads 7.36 µM (active); that for `CCOC(=O)c1c(C)[nH]c(C(=O)COC(=O)CNC(=O)c2ccccc2Cl)c1C`, 13.1 µM (active). The result for `CCOC(=O)c1c(C)[nH]c(C(=O)CSc2nccc(C)n2)c1C` reads 4.65 µM (active); that for `CCOC(=O)c1c(C)[nH]c(C(=O)COC(=O)C2CC2C)c1C` (stereo not drawn), 2.61 µM (active); that for `CCOC(=O)c1c(C)[nH]c(C(=O)COC(=O)CCSc2ccccc2)c1C`, 13.1 µM (active).

On to `O=C(NCc1ccccc1)C(=O)Nc1cccc(C(=O)O)c1`, for which the Potency is 0.185 µM (active). For `Cc1nn(-c2ccccc2)c(Cl)c1/C=N/NC(=O)c1ccnn1C`, the Potency was 5.21 µM (active). Next, `CCN(CC)CCCNc1ncnc2c1cnn2-c1ccc(C)c(C)c1`: 6.56 µM (active). The result for `O=C(O)c1ccc(/C=C/c2ccc3cccc(O)c3n2)cc1` reads 4.14 µM (active); that for `CCOC(=O)c1c(C)[nH]c(N=Nc2cccc(OC)c2)c1C`, 0.927 µM (active).
